Values of other authors, collected in PubChem BioAssay AID977608.
Hit rate of the full screen: of about 4,300 compounds, about 4,300 (100%) were called active. The limit is not given here; nearly all actives have IC50 up to about 1400 µM. So high a share suggests a set chosen from earlier hits. Some of the results follow. *1 amine or outer side, *2 acyl side, *3 side chain or, on linkers, in order; H or OH if unused. Where a SMILES comes first, the peptide text is derived from it. Square brackets hold non-standard residues; d marks the D form. Residues, ends and D or L forms follow the SMILES beside them. Side-chain parts run from the residue outwards. Peptide text beside a SMILES is read from it. [ ]: non-standard residue; d: D form. The star is where a group is joined. N(2S-NH-3-Ph-propyl)Phe = O=C([C@H](Cc1ccccc1)N(C[C@H](Cc1ccccc1)N[*:3])[*:1])[*:2]; Orn(CH(NH2)2) = NC(N)NCCC[C@H](N)C(=O)O; X1 = CC(N)NCCC[C@H](N)C(=O)*; Nle = CCCC[C@H](N)C(=O)O

Assay: protein-ligand inhibition affinities from structures – PDB-derived complexes (AID 977608)
[1] = literature IC50, protein: metallodependent class II fructose-1,6-bisphosphate aldolase (FBA-tb), PDB entry 4a22 unless noted

## COCCN/C=C1/C(=O)N(C)c2ccc(C(F)(F)F)cc2N(c2ccccc2)C1=O
[1]
  IC50: 890 nM [literature IC50, protein: HIV-1 capsid protein (N-terminal domain), PDB entry 4inb] (active)

## C[N+](C)(C)CCCP(O)O
[1]
  IC50: 520 nM [literature IC50, protein: human gamma-butyrobetaine hydroxylase, PDB entry 4bgk] (active)

## O=C(O)c1ccc2cccc(O)c2n1
[1]
  IC50: 10000 nM [literature IC50, protein: M. tuberculosis's class IIa fructose 1,6-bisphosphate aldolase, MtFBA, PDB entry 4lv4] (active)

## c1csc(-c2cc(CNC34CC5CC(CC(C5)C3)C4)no2)c1
[1]
  IC50: 16000 nM [literature IC50, protein: Membrane ion channel M2, PDB entry 2ly0] (active)

## COCN1CCC(C(N)=O)CC1
[1]
  IC50: 300000 nM [literature IC50, protein: ACETYLCHOLINESTERASE, PDB entry 3zlv] (active)

## Cc1cc(S(=O)(=O)N(Cc2ccc([N+](=O)[O-])cc2)[C@H](C)C(=O)NO)ccc1F
[1]
  IC50: 14900 nM [literature IC50, PDB entry 4pkt] (active)

## Cc1cc(S(=O)(=O)N(Cc2cccc(N)c2)[C@H](C)C(=O)NO)ccc1F
[1]
  IC50: 30000 nM [literature IC50, PDB entry 4pku] (active)

## Cc1cc(S(=O)(=O)N(Cc2ccc(CN)cc2)[C@H](C)C(=O)NO)ccc1F
[1]
  IC50: 5600 nM [literature IC50, PDB entry 4pkv] (active)

## Cc1cc(S(=O)(=O)N(Cc2ccccc2)[C@H](C)C(=O)NO)ccc1F
[1]
  IC50: 15200 nM [literature IC50, PDB entry 4pkr] (active)

## Cc1cc(S(=O)(=O)N(Cc2cccnc2)[C@H](C)C(=O)NO)ccc1F
[1]
  IC50: 15200 nM [literature IC50, PDB entry 4pks] (active)

## FC(F)(F)c1nc2ccccc2[nH]1
[1]
  IC50: 138 µM [literature IC50, protein: 3-OXOACYL-[ACYL-CARRIER-PROTEIN] REDUCTASE FABG, PDB entry 4bnt] (active)

## CCOC(=O)CC[C@H](C[C@@H]1CCNC1=O)NC(=O)[C@@H](CC(=O)[C@@H](NC(=O)c1cc(C)on1)C(C)C)Cc1ccc(F)cc1
[1]
  IC50: 1670 nM [literature IC50, protein: 3C proteinase, PDB entry 4ght] (active)

## O=C(CO[P+](O)(O)O)N(O)CCCCO[P+](O)(O)O
[1]
  IC50: 3.2 nM (active)

## CCC(CC)O[C@@H]1C[C@@H](C(=O)O)C[C@H](N)[C@H]1NC(C)=O
[1]
  IC50: 0.79 nM [literature IC50, protein: Neuraminidase, PDB entry 4mwq] (active)

## CCC(CC)O[C@@H]1CC(C(=O)O)C[C@H](N)[C@H]1NC(C)=O (stereo not given in full)
[1]
  IC50: 0.5 nM [literature IC50, protein: Neuraminidase, PDB entry 4hzx] (active)

## CCC(CC)O[C@@H]1C[C@H](C(=O)O)C[C@H](N)[C@H]1NC(C)=O
Literature IC50, protein: Neuraminidase7, PDB entry 4qn7
  IC50: 0.84 nM (active)
Literature IC50, protein: Neuraminidase, PDB entry 4mww
  IC50: 215000 nM (active)

## CCC(CC)O[C@@H]1CC(C(=O)O)=C[C@H](N)[C@@H]1NC(C)=O
[1]
  IC50: 0.9 nM [literature IC50, protein: Influenza Neuraminidase H3N8, PDB entry 4m3m] (active)

## Nc1c2c(nc3cc(Cl)ccc13)C[C@H]1C=C(CCCCn3cc(CO)nn3)C[C@@H]2C1
[1]
  IC50: 0.43 nM [literature IC50, protein: ACETYLCHOLINESTERASE, PDB entry 4a16] (active)

## Nc1c2c(nc3cc(Cl)ccc13)C[C@H]1C=C(CCO)C[C@@H]2C1
[1]
  IC50: 1.1 nM [literature IC50, protein: ACETYLCHOLINESTERASE, PDB entry 4bdt] (active)

## O=C(O)Cc1cc(=O)oc2c(O)c(O)ccc12
[1]
  IC50: 4800 nM [literature IC50, protein: Reverse transcriptase/ribonuclease H RT RNase H, PDB entry 4qag] (active)

## CC[C@H](C)[C@H]1NC(=O)[C@@H](NC(=O)[C@H](C)[C@H](O)C(C)C)[C@@H](C)OC(=O)[C@@H]2COC(=O)CNC(=O)/C=C/[C@]3(CO3)[C@@H](C)Oc3ccc(cc3)[C@H](NC1=O)C(=O)N(C)[C@@H](Cc1ccccc1)C(=O)N[C@H]([C@@H](C)O)C(=O)N2
[1]
  IC50: 200 nM [literature IC50, protein: Escherichia coli RNA polymerase, PDB entry 4mex] (active)

## C[C@H](N)C(=O)N[C@@H](C)C(=O)N[C@@H](C)C(=O)O
[1]
  IC50: 340000 nM [literature IC50, protein: DI-OR TRIPEPTIDE\:H+ SYMPORTER, PDB entry 4d2d] (active)

## C[C@@]1(O)CCN2C(=O)CCc3cccc1c32
[1]
  IC50: 198000 nM [literature IC50, protein: DUAL SPECIFICITY MITOGEN-ACTIVATED PROTEIN KINASE KINASE 1, PDB entry 3zlw] (active)

## Oc1cc(Cl)ccc1Oc1ccc(Cl)cc1Cl
[1]
  IC50: 54.7 µM [literature IC50, protein: Enoyl-[acyl-carrier-protein] reductase hERG, PDB entry 4w9n] (active)

## Nc1nc2nc(C(=O)NCCNC(=O)O)cnc2c(=O)[nH]1
[1]
  IC50: 28000 nM [literature IC50, PDB entry 4mx5] (active)

## Nc1nc2nc(C(=O)NCCNC(=O)Nc3ccccc3)cnc2c(=O)[nH]1
[1]
  IC50: 209000 nM [literature IC50, PDB entry 4mx1] (active)

## NCCCCC[C@@H](C[SeH5])C(=O)O
[1]
  IC50: 2 nM [literature IC50, protein: Carboxypeptidase B, PDB entry 3wc5] (active)

## CCCC[C@H](NC(=O)[C@H](C)NC(=O)[C@H](CCC(=O)O)NC(=O)[C@H](Cc1ccccc1)NC[C@H](Cc1ccccc1)NC(=O)[C@@H](NC(=O)[C@@H](N)CCCNC(C)N)C(C)C)C(=O)O (stereo partly drawn) (H-[N(2S-NH-3-Ph-propyl)Phe]([Val-X1])EA[Nle]-OH)
[1]
  IC50: 142 nM [literature IC50, protein: HIV-1 PROTEASE (Q7K, L10I, D25N, M36V, M46L, I54V, I62V, L63P, A71V, V82T, I84V, L90M mutation), PDB entry 4gye] (active)

## Nc1ncnc2c1ncn2[C@@H]1O[C@H](CO[P+](=O)O[C@@H]2[C@H](O)[C@@H](CO[P+](O)(O)O[C@@H]3[C@H](O)[C@@H](CO[P+](O)(O)O)O[C@H]3n3cnc4c(N)ncnc43)O[C@H]2n2cnc3c(N)ncnc32)[C@@H](O)[C@H]1O (stereo not given in full)
[1]
  IC50: 13 nM [literature IC50, protein: interferon-induced endoribonuclease, ribonuclease L, PDB entry 1wdy] (active)

## Oc1c(Br)cccc1-c1[nH]c(Br)c(Br)c1Br
[1]
  IC50: 19000 nM [literature IC50, protein: Non-Mevalonate Pathway Enzyme IspD from Arabidopsis thaliana, PDB entry 4nan] (active)

## Oc1c(Br)cc(Br)cc1-c1[nH]c(Br)c(Br)c1Br
[1]
  IC50: 1400 nM [literature IC50, protein: Non-Mevalonate Pathway Enzyme IspD from Arabidopsis thaliana, PDB entry 4nak] (active)

## Oc1c(Cl)cc(Cl)cc1-c1[nH]c(Br)c(Br)c1Br
[1]
  IC50: 2200 nM [literature IC50, protein: Non-Mevalonate Pathway Enzyme IspD from Arabidopsis thaliana, PDB entry 4nal] (active)

## CC(C)C[C@H](NC(=O)[C@H](CO)NC(=O)[C@H](CO)NC(=O)[C@H](CCC(=O)O)NC(=O)[C@H](Cc1ccc(O)cc1)NC(=O)[C@H](Cc1ccc(O)cc1)NC(=O)[C@H](CCCNC(N)N)NC(=O)[C@@H](N)Cc1c[nH]cn1)C(=O)N[C@@H](CCC(=O)O)C(=O)N1CCC[C@H]1C(=O)N[C@@H](Cc1c[nH]c2ccccc12)C(=O)N[C@@H](Cc1ccc(O)cc1)C(=O)N1CCC[C@H]1C(=O)N[C@@H](CC(=O)O)C(=O)O (H-H[Orn(CH(NH2)2)]YYESSLEPWYPD-OH)
[1]
  IC50: 120 nM [literature IC50, PDB entry 1jbd] (active)

## CC(C)C[C@H](NC(=O)[C@H](CO)NC(=O)[C@H](CO)NC(=O)[C@H](CCC(=O)O)NC(=O)[C@H](Cc1ccc(O)cc1)NC(=O)[C@H](Cc1ccc(O)cc1)NC(=O)[C@H](CCCNC(N)N)NC(=O)[C@@H](N)Cc1c[nH]c2ccccc12)C(=O)N[C@@H](CCC(=O)O)C(=O)N1CCC[C@H]1C(=O)N[C@@H](Cc1ccc(O)cc1)C(=O)N1CCC[C@H]1C(=O)N[C@@H](CC(=O)O)C(=O)O (H-W[Orn(CH(NH2)2)]YYESSLEPYPD-OH)
[1]
  IC50: 2 nM [literature IC50, PDB entry 1haa] (active)

## CC(C)C[C@H](NC(=O)[C@H](CO)NC(=O)[C@H](CO)NC(=O)[C@H](CCC(=O)O)NC(=O)[C@H](Cc1ccc(O)cc1)NC(=O)[C@H](Cc1ccc(O)cc1)NC(=O)[C@H](CCCNC(N)N)NC(=O)[C@@H](N)Cc1ccccc1)C(=O)N[C@@H](CCC(=O)O)C(=O)N1CCC[C@H]1C(=O)N[C@@H](Cc1c[nH]c2ccccc12)C(=O)N[C@@H](CC(=O)O)C(=O)N[C@@H](CC(=O)O)C(=O)O (HELM PEPTIDE1{F.[NC(N)NCCC[C@H](N[*:1])C(=O)[*:2]].Y.Y.E.S.S.L.E.P.W.D.D}$$$$V2.0)
[1]
  IC50: 4.9 nM [literature IC50, PDB entry 1rgj] (active)

## C[C@@H]1Oc2ccc(CN3CC=C(c4ccc(Cl)cc4)CC3)cc2NC1=O
[1]
  IC50: 3 nM [literature IC50, protein: Poly [ADP-ribose] polymerase 1, PDB entry 4l6s] (active)

## COC(=O)C[C@@H](C)c1n[nH]c2nc(N)[nH]c(=O)c2c1=O
[1]
  IC50: 376000 nM [literature IC50, protein: Dihydropteroate synthase, PDB entry 4d8a] (active)

## CCC(CC)Oc1cc(C(=O)O)cc(N)c1NC(C)=O
[1]
  IC50: 8.31 nM [literature IC50, protein: Neuraminidase, PDB entry 4hzz] (active)

## CCc1c(C)nc(-c2ccc(Cl)s2)nc1Nc1ccc(CC(=O)O)cc1
[1]
  IC50: 32 nM [literature IC50, protein: Catalytic Domain Of Human Phosphodiesterase 4B, PDB entry 4myq] (active)

## Cc1nc2ccccc2c(-c2cc(F)c3c(c2C)CCCO3)c1[C@H](OC(C)(C)C)C(=O)O
[1]
  IC50: 67 nM [literature IC50, protein: HIV-1 integrase (F185K mutation), PDB entry 4e1n] (active)

## CO[C@H](C(=O)O)c1c(C)nc2ccc(Br)cc2c1-c1ccc(Cl)cc1
Literature IC50, protein: HIV-1 Integrase catalytic core domain (A128T, F185K mutation), PDB entry 4jlh
  IC50: 4000 nM (active)
Literature IC50, protein: HIV-1 Integrase, PDB entry 4dmn
  IC50: 2300 nM (active)

## Cc1nc(-c2nc3ccc(Cl)cc3[nH]2)c(C)c(-c2ccccc2)c1[C@H](OC(C)(C)C)C(=O)O
[1]
  IC50: 5.03 nM [literature IC50, protein: Integrase HIV-1 IN CCD F185K/A128T, PDB entry 4o5b] (active)

## Cc1ccc(-c2c([C@H](OC(C)(C)C)C(=O)O)c(C)nc3ccccc23)cc1C
[1]
  IC50: 55 nM [literature IC50, protein: HIV-1 Integrase (F185K mutation), PDB entry 4e1m] (active)
